Data reported in PubChem BioAssay AID1233 (SRMLSC, 2008).
Results with a measured potency or affinity are listed apart.

biological target: HMG-CoA reductase [Enterococcus faecalis] (UniProt Q9FD70); test: inhibitors of E. faecalis class II HMGR, confirmation, biochemical, Enterococcus faecalis (AID 1233);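 note: 0% = full reaction carrier wells and 100% = background wells lacking mevalonate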; settings: purified E. faecalis HMGR, NADPH absorbance 340 nm kinetics; series mostly up to 100 µM; inhibition: at the top concentration

inhibition, inactive:
O=C(NCCCN1CCOCC1)c1cn(-c2ccccc2)nc1-c1cccs1 -2.74%, COc1ccc(CNC(=O)COC(=O)[C@H](Cc2c[nH]c3ccccc23)NC(=O)c2cccs2)cc1 -3.37%, CC1(C)CNC(=O)c2sc(NC(=O)c3ccccc3)nc2C1 -0.14%, CCCCOC(=O)NCN1C(=O)C2C3C=CC(C3)C2C1=O (stereo not drawn) 0.54%, COC(=O)CNC(=O)c1cc(OC)cc(OC)c1 -3.23%, Cc1ccc(S(=O)(=O)N2CCCC2C(=O)Nc2nc3ccccc3s2)cc1 (stereo not drawn) -3.26%, O=C(Nc1ccc(Cl)cc1)Nc1nnc(-c2ccncc2)s1 0.95%, Cc1nc(Nc2nc3ccccc3o2)nc2c1CCC2 -0.84%, Brc1c(NC2=NCCN2)ccc2nccnc12 -4.78%, COc1cc(OC)cc(C(=O)N[C@H](C(=O)OCn2nnc3ccccc3c2=O)C(C)C)c1 11.6%, CCCCc1c(O)nc(SCC(=O)c2ccccc2)[nH]c1=O -0.69%, Cc1ccc(Cl)cc1N=C(N)N=C(N)N -1.8%, S=C(NCCc1ccccc1)N1CCN(Cc2ccccc2)CC1 -0.76%, Cc1cc(Cl)ccc1Oc1nccc(N(C)C)c1C#N -1.84%, O=c1c(OC2OC(CO)C(O)C(O)C2O)c(-c2ccc(O)c(O)c2)oc2cc(O)cc(O)c12 (stereo not drawn) -3.08%, COc1ccc(N2C(=O)C3C4C=CC(C5CC45)C3C2=O)c([N+](=O)[O-])c1 (stereo not drawn) -1.92%, O=C(COC(=O)c1ccc[nH]c1=O)NC1CCCCCC1 -0.24%, COc1ccccc1CNC(=O)C1CCCN(S(=O)(=O)c2c(C)[nH]c(=O)[nH]c2=O)C1 (stereo not drawn) -6.01%
